# Laboratory results from PubChem BioAssay (NCATS).
# Results filed as inconclusive are left out. Calls of active or inactive are those of the source. Unless noted, the call rests on the fitted dose curve; in most records, active means well fitted curve in the direction sought with a large enough effect; inconclusive means small, poorly fitted or top-dose-only effect, or another doubt; inactive means no such curve, though single readings can be large; an effect the other way counts as inactive or inconclusive.
# What was measured:
# [1] = target: Lysosomal acid glucosylceramidase (Homo sapiens) (UniProt P04062); assay: Glucocerebrosidase-p2 (AID 348; in the data active means potency below about 10 µM; further: potency means the concentration at half of the fitted maximal effect); settings: purified GBA, blue fluorogenic substrate, 40 min
# Lysosomal acid glucosylceramidase (Homo sapiens), sequence (P04062 whole entry, looked up): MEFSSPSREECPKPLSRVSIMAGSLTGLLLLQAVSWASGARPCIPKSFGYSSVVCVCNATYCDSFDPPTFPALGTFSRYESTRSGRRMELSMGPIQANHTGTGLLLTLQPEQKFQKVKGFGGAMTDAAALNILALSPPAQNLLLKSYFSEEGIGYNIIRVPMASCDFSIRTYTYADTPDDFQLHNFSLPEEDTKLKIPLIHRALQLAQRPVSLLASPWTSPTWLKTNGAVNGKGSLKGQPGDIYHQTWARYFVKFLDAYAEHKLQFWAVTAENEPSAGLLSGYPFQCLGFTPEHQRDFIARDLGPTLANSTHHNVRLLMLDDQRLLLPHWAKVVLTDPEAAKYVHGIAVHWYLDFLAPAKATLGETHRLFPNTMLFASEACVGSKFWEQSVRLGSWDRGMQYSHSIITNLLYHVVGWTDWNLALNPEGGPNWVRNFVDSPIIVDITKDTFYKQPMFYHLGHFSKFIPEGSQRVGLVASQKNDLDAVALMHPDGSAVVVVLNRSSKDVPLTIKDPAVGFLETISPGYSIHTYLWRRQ
# How it was run: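 Compounds titrated from 0.6 nM upwards against 0.2 nM enzyme in pH 5.9 citric acid/KH2PO4, taurocholate, tween-20; blue fluorogenic substrate 80 uM, 40 min room temperature, stopped and read Ex 365/Em 440 for AC50.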
# [2] = target: Glucocorticoid receptor (Homo sapiens) (UniProt P04150); assay: GR-GFP Redistribution (AID 450;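 active means compounds whose dose series gives a full or clear partial fitted curve of increased nuclear translocation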; further: potency means the concentration at half of the fitted maximal effect); settings: U2OS GR-GFP nuclear translocation, laser cytometry, 2 h
# Glucocorticoid receptor (Homo sapiens), sequence (P04150 whole entry, looked up, the tested form may be a part): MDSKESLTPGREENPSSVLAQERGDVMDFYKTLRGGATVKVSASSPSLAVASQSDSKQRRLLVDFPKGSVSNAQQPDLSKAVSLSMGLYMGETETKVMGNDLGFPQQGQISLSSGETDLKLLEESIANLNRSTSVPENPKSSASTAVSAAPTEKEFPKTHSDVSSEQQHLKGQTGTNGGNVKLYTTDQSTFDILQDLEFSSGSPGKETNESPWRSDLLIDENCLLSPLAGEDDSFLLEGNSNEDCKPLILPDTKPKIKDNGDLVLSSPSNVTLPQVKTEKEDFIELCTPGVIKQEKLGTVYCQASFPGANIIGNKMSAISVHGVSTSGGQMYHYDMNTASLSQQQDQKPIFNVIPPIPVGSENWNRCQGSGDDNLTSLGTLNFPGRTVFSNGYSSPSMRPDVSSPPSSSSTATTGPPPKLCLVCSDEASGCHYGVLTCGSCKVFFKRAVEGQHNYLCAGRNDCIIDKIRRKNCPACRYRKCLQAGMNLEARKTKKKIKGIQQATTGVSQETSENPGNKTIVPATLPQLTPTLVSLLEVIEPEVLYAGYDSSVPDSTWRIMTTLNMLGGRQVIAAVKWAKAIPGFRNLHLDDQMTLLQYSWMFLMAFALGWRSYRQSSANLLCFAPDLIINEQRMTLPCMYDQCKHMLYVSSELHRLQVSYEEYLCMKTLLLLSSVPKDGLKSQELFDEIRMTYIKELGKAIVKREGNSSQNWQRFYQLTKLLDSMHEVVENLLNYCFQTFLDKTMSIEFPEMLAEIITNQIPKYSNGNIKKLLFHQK
# [3] = target: Glucocorticoid receptor (Homo sapiens) (UniProt P04150); assay: GR-EFC Redistribution (AID 451; calls by dose curve; further: potency means the concentration at half of the fitted maximal effect); settings: CHO-K1 GR-EFC translocation, beta-gal luminescence, 2 h
# How it was run: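 CHO-K1 cells stably expressing nuclear-localized β-gal enzyme acceptor and GR fused C-terminally to the enzyme donor fragment; ligand-driven nuclear translocation restores β-gal by complementation. Compounds titrated up to 46 uM final, 2 h at 37 °C; luminescence read.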
# [4] = target: 3',5'-cyclic-AMP phosphodiesterase 4B (Homo sapiens) (UniProt Q07343); assay: qHTS Assay for Inhibitors of PDE-IV (AID 607; active means well fitted activation curve with a large enough effect in the main read-out, with a control signal flat, not every such curve was filed as active; further: % of control where 0% means no effect); settings: HEK293 ACTOne CNG channel cells, membrane potential fluorescence; series mostly up to 22.9 µM
# 3',5'-cyclic-AMP phosphodiesterase 4B (Homo sapiens), sequence (Q07343 whole entry, looked up): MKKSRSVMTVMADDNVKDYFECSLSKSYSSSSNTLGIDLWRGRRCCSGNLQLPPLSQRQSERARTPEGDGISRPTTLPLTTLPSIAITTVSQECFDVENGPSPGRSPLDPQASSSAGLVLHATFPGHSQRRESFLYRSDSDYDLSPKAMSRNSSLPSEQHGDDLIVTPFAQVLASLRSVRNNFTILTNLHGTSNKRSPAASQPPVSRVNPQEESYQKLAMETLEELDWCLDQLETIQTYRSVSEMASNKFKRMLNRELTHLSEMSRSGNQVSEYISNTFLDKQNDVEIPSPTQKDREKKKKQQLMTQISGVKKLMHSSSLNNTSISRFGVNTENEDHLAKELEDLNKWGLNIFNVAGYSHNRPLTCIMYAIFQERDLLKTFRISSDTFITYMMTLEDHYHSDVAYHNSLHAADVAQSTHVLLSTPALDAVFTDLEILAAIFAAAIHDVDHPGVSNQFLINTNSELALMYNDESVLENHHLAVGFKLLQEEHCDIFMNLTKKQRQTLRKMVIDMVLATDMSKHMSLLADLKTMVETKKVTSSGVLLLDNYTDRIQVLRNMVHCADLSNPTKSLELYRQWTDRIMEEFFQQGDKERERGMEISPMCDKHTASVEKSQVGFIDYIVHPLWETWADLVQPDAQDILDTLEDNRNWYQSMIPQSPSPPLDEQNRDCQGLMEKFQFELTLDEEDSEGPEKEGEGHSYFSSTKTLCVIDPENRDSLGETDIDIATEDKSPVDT
# How it was run: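 Live HEK293 cells with a modified cyclic nucleotide-gated (CNG) channel report intracellular cAMP via membrane-potential dye fluorescence (ex 535/em 590 nm). Endogenous PDE-IV was targeted. Compounds were tested at up to 22.9 uM final; RO 20-1724 100 uM served as control.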
# [5] = qHTS Assay for Lipid Storage Modulators (AID 1519; calls by dose curve); settings: Drosophila S3 cells, BODIPY lipid droplet/cell ratio, laser cytometry, cells loaded with oleic acid; for activity change, negative = inhibition: at 57.5 µM (top of the series)
# How it was run: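 Cells seeded at 5,000 per well were treated with compounds over a concentration series and loaded with oleic acid (400 uM, as added). Lipid droplet fluorescence (488 nm excitation, 500-530 nm channel) was read by laser-scanning cytometry and normalized to 20 uM Triacsin C.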
# [6] = target: Dual specificity protein kinase CLK4 (Homo sapiens) (UniProt Q9HAZ1); assay: qHTS Assay for Inhibitors of CDC-like Kinase 4 (Kinase-Glo Assay) (AID 1770); settings: recombinant Clk4, Kinase-Glo ATP depletion luminescence; series mostly up to 66.7 µM; further: nearly all actives have a fitted effect of over 65% in size; further: potency means the concentration at half of the fitted maximal effect
# Dual specificity protein kinase CLK4 (Homo sapiens), sequence (Q9HAZ1 whole entry, looked up): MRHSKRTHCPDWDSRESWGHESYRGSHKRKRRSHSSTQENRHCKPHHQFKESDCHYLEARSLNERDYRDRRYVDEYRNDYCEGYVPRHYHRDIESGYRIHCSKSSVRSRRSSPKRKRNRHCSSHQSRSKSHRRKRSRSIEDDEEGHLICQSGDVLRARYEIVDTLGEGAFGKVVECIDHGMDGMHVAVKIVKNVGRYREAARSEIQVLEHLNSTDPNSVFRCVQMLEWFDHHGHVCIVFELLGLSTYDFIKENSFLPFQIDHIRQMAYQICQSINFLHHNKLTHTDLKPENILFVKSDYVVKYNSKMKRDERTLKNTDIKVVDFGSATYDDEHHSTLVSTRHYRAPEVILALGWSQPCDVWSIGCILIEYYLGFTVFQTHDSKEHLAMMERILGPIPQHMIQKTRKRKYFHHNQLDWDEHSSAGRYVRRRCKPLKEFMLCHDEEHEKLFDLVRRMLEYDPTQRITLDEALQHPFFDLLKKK
# How it was run: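 25 nM Clk4 with 100 uM RS repeat peptide and 1 uM ATP (final) in Tris pH7.5, 10 mM MgCl2, 4.5 h at room temperature. Remaining ATP measured by Kinase-Glo luciferase luminescence.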
# [7] = target: Dual specificity protein kinase CLK4 (Homo sapiens) (UniProt Q9HAZ1); assay: qHTS Assay for Inhibitors of CDC-like Kinase 4 (ADP-Glo Assay) (AID 1771); settings: recombinant CLK4, ADP-Glo luminescence; series mostly up to 80 µM; further: nearly all actives have a fitted effect of over 70% in size; further: potency means the concentration at half of the fitted maximal effect
# How it was run: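 25 nM Clk4 with 100 uM RS repeat peptide and 1 uM ATP (final) in buffer with 2 mM MgCl2, 0.5 mM EGTA, 2.5 mM DTT, 0.01% Triton X-100; 1 h at room temperature; ADP-Glo luminescence for ADP formed.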
# [8] = target: Dual specificity protein kinase CLK4 (Homo sapiens) (UniProt Q9HAZ1); assay: qHTS Assay for Inhibitors of CDC-like Kinase 4 (ADP-FP Assay) (AID 1795); settings: Transcreener ADP fluorescence polarization; series mostly up to 50 µM; further: nearly all actives have a fitted effect of over 60% in size; further: potency means the concentration at half of the fitted maximal effect
# How it was run: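 Recombinant Clk4 (6.25 nM) phosphorylated 100 uM RS repeat peptide with 1 uM ATP in 25 mM Tris pH 7.5, 10 mM MgCl2, 0.5 mM EGTA, 2.5 mM DTT, 0.01% Triton X-100 for 1 h. ADP was detected by Transcreener ADP2 competitive fluorescence polarization after 30 min at room temperature.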
# [9] = target: Ubiquitin carboxyl-terminal hydrolase 1 (Homo sapiens) (UniProt O94782); assay: Inhibitors of USP1/UAF1: Pilot qHTS (AID 504865); settings: purified USP1/UAF1, Ub-rhodamine cleavage fluorescence; series mostly up to 54.9 µM;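 further: rhodamine fluorescence freed from ubiquitin-rhodamine substrate followed over time; top concentration of the series differs between compounds; on the % scale 0 is the no-effect control and ±100 the full control effect; nearly all actives have a fitted effect of over 35% in size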
# Ubiquitin carboxyl-terminal hydrolase 1 (Homo sapiens), sequence (O94782 whole entry, looked up): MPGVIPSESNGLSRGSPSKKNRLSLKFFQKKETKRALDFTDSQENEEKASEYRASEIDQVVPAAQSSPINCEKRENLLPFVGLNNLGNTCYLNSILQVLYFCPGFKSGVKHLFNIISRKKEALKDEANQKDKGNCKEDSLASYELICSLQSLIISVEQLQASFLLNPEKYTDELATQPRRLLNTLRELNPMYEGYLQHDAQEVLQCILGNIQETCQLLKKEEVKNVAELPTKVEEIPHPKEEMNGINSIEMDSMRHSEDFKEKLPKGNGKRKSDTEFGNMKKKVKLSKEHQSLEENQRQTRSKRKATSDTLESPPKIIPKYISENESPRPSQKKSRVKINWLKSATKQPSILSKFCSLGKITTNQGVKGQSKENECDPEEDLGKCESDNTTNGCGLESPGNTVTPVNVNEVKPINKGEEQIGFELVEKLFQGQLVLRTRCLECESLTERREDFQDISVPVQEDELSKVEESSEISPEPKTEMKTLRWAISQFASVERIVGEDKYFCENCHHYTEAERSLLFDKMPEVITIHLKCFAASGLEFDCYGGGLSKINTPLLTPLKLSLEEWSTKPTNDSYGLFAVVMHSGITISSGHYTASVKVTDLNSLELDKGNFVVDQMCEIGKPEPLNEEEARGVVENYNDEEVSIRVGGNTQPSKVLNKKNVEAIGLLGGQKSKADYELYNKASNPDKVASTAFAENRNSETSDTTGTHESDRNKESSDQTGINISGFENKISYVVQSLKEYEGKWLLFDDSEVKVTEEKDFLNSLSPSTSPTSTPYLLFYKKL
# How it was run: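 USP1/UAF1 complex at 1 nM preincubated 15 min at room temperature with compound, then Ub-Rho substrate added at 150 nM final. Fluorescence (480/540 nm) read kinetically in 50 mM HEPES pH 7.8, 0.5 mM EDTA, 1 mM TCEP, 0.1 mg/ml BSA, 0.01% Tween-20.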
# [10] = Primary qHTS for small molecule stabilizers of the endoplasmic reticulum resident proteome: Secreted ER Calcium Modulated Protein (SERCaMP) assay (AID 1508630); settings: SH-SY5Y GLuc-SERCaMP (Gaussia luciferase released on ER calcium loss) secretion, thapsigargin, luminescence; series mostly up to 38.4 µM; further: on the % scale 0 is the no-effect control and ±100 the full control effect
# How it was run: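 GLuc-SERCaMP-expressing SH-SY5Y cells, pretreated 16 h with compound, are challenged with thapsigargin to empty ER calcium stores; after 4 h, coelenterazine is added directly to the medium and luminescence is imaged.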
# [11] = target: Cytochrome P450 1A2 (Homo sapiens) (UniProt P05177); assay: p450-cyp1a2 (AID 410; calls by dose curve; further: potency means the concentration at half of the fitted maximal effect); settings: recombinant CYP1A2, luciferin-ME demethylation, luminescence; series mostly up to 57 µM
# Cytochrome P450 1A2 (Homo sapiens), sequence (P05177 whole entry, looked up): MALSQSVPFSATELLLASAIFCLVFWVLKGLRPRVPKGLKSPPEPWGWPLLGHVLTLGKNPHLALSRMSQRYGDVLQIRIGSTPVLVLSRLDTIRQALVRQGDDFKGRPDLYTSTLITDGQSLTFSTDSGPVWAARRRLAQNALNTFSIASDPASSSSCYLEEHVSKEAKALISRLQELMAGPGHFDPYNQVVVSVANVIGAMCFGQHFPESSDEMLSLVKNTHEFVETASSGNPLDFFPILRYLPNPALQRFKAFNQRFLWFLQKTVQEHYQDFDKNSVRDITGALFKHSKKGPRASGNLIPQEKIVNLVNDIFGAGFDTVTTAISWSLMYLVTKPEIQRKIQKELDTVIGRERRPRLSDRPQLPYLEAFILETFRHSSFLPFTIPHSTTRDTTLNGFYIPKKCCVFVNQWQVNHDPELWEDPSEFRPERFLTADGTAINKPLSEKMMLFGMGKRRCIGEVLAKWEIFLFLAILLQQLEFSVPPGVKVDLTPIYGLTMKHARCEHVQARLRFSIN
# How it was run: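 20nM CYP1A2 with 100uM Luciferin-ME (at Km) in 100mM KPO4; compound preincubated 10 min, NADPH regeneration added, 60 min at room temperature. Luciferin quantified by luminescence after detection reagent; normalized to 57 uM furafylline.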
# [12] = Stat Signaling Pathway (AID 446; active means well fitted curve in either direction with a large enough effect, not every such curve was filed as active;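 further: ME-180 cervical cancer cells given 40 pM IL-6 alongside compound; SIE-controlled beta-lactamase reporter measured as 460/530 nm FRET emission ratio; on the % scale 0 is the no-effect control and ±100 the full control effect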); settings: ME-180 SIE beta-lactamase reporter, IL-6 stimulated, 5 h; at 7.69 µM (top of the series) unless noted
# How it was run: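 IL-6/STAT signaling read in ME-180 cells via an SIE beta-lactamase reporter. Stimulus was 40 pM IL-6 (its AC50) for 5 hrs, so both activation and inhibition register.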
# [13] = qHTS Assay for Identification of Small Molecule Agonists for Hypoxia Response Element Signaling Pathway (AID 914; active means well fitted activation curve with a large enough effect in the signal ratio, with a control signal flat, not every such curve was filed as active; the % refers to the signal ratio; further: potency means the concentration at half of the fitted maximal effect); settings: ME-180 HRE-bla reporter, beta-lactamase ratio, CoCl2, 17 h; activation: stronger effect = higher value
# How it was run: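 HRE-bla ME-180 assay for agonist-like enhancement of an EC50 CoCl2 stimulus: 17 h at 37 degrees Celsius, CCF4 for 2.5 h, ratiometric 460/530 nm signal converted to %Activity and fitted to AC50.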
# [14] = AP1 Signaling Pathway (AID 357; active means well fitted curve in either direction with a large enough effect, not every such curve was filed as active;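 further: ME-180 reporter cells stimulated with EGF at its EC50 level; on the % scale 0 is the no-effect control and ±100 the full control effect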); settings: ME-180 (cervical carcinoma) AP-1-bla reporter, EGF-induced, beta-lactamase ratio, 5 h; at 7.69 µM (top of the series) unless noted
# How it was run: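 Read-out was the 460nm/530nm emission ratio (excitation 405nm) after CCF4 loading for 2.5 hours at room temperature. Cells carried an AP-1-driven beta-lactamase reporter, were stimulated with EC50 EGF plus compound for 5 hours, and AC50 values came from titrations.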
# [15] = NFAT Signaling Pathway (AID 444; active means well fitted curve in either direction with a large enough effect, not every such curve was filed as active;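 further: carbachol stimulus at about its EC50 of 1 µM final; on the % scale 0 is the no-effect control and ±100 the full control effect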); settings: Jurkat NFAT-bla M1, carbachol, beta-lactamase ratio, 5 h; at 7.69 µM (top of the series) unless noted
# How it was run: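 Jurkat cells carrying an NFAT-driven β-lactamase reporter and co-transfected muscarinic M1 receptor were treated with compound plus carbachol (1 uM final, an EC50 level) for 5 h at 37 °C. CCF4 loading followed for 1 h at RT; 460/530 nm ratio gave %activity.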
# [16] = target: Mitogen-activated protein kinase 10 (Mus musculus) (UniProt Q61831); assay: JNK3 AlphaScreen Assay (AID 530; active means well fitted curve in either direction with a large enough effect, not every such curve was filed as active); settings: JNK3 lysate, c-Jun phosphorylation; series mostly up to 57.1 µM
# How it was run: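 Inhibitors reduce antibody binding to phosphorylated biotin-cJun, lowering AlphaScreen luminescence. Lysates from HepG2 cells pre-activated by IL-1beta plus TNF-alpha supplied JNK3; compounds were titrated.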
# [17] = target: Cytochrome P450 3A4 (Homo sapiens) (UniProt P08684); assay: qHTS Assay for Inhibitors and Substrates of Cytochrome P450 3A4 (AID 884); settings: recombinant CYP3A4, Luciferin-PPXE luminescence; series mostly up to 57.1 µM; further: potency means the concentration at half of the fitted maximal effect; nearly all actives have a fitted effect of over 50% in size
# Cytochrome P450 3A4 (Homo sapiens), sequence (P08684 whole entry, looked up): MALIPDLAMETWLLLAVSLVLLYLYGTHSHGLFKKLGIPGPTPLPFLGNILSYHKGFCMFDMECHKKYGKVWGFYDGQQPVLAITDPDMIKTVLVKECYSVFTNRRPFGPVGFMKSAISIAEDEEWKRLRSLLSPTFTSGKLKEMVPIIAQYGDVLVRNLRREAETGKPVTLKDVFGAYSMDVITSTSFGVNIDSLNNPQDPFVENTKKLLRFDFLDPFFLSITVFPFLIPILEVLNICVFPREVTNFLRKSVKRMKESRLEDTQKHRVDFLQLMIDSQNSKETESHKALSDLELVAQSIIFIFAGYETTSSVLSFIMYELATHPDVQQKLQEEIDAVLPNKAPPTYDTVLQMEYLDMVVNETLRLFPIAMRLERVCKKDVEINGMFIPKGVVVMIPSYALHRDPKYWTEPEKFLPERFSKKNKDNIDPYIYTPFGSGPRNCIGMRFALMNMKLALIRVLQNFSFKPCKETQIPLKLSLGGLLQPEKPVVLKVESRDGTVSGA
# How it was run: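 20 nM human CYP3A4 with 25 uM Luciferin-PPXE (at KM) in 200 mM KPO4, preincubated 10 min with compound; NADPH regeneration started a 60 min RT reaction. Luciferin detected by luminescence, normalized to 57 uM ketoconazole as full inhibition.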
# [18] = target: Cytochrome P450 3A4 (Homo sapiens) (UniProt P08684); assay: qHTS Assay for Activators of Cytochrome P450 3A4 (AID 885); settings: recombinant CYP3A4, Luciferin-PPXE luminescence, 60 min; series mostly up to 57.1 µM; further: nearly all actives have a fitted effect of over 65% in size
# How it was run: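 Quantitative HTS format: compounds preincubated with 20nM human CYP3A4 and Luciferin-PPXE substrate at KM, reaction started by NADPH regeneration, stopped after 60 min, luciferase luminescence read 20 min later.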
# [19] = measured here: cell count channel max response
# [20] = measured here: lipid channel max response
Structure (SMILES),Potency [1],Potency [2],Potency [3],Potency [4],"activity change, negative = inhibition [5]","max response [5, 19] [%]","max response [5, 20] [%]",Potency [6],Potency [7],Potency [8],Potency [9],Potency [10],Potency [11],"activity, negative = inhibition [12]",Potency [13],"activity change, negative = inhibition [14]","activity change, negative = inhibition [15]",outcome [16],Potency [17],Potency [18]
CN1CCN(c2ncc3nc(-c4ccc(Cl)cc4)c(=O)n(-c4ccccc4)c3n2)CC1,> 11.4 µM (inactive),> 9.22 µM (inactive),> 46 µM (inactive),inactive,4.1% (inactive),13.9,16.4,inactive,inactive,inactive,inactive,inactive,–,–,–,–,–,–,–,–
CN(C)c1ncc2nc(-c3ccccc3)c(=O)n(Cc3ccc(F)cc3)c2n1,> 11.4 µM (inactive),> 9.22 µM (inactive),> 46 µM (inactive),inactive,0.549% (inactive),7.88,4.69,inactive,inactive,inactive,inactive,inactive,12.6 µM (active),178% [activator] (active),0.501 µM (active),–,–,–,–,–
CC(=O)NCCNc1ncnc2ccc(-c3ccoc3)cc12,–,> 46 µM (inactive),> 46 µM (inactive),inactive,1.77% (inactive),-0.704,-3.36,0.891 µM (active),1 µM (active),0.355 µM (active),inactive,inactive,12.6 µM (active),3.17% (inactive),–,-5.21% (inactive),17.6% (inactive),inactive,–,–
CC(=O)NCCNc1ncncc1-c1ccc(N(C)C)cc1,–,> 46 µM (inactive),> 46 µM (inactive),inactive,-9.91% (inactive),25.7,8.09,inactive,inactive,inactive,inactive,inactive,6.31 µM (active),9.91% (inactive),–,-11.6% (inactive),9.49% (inactive),inactive,2 µM (active),inactive
O=c1c(-c2ccccc2)nc2cnc(Nc3ccccc3)nc2n1Cc1cccs1,> 11.4 µM (inactive),> 9.22 µM (inactive),> 46 µM (inactive),–,-3.34% (inactive),8.31,4.81,inactive,inactive,inactive,inactive,inactive,–,–,–,-15.4% (inactive),–,inactive,–,–
CN(C)c1ncnc2ccc(-c3ccoc3)cc12,> 11.4 µM (inactive),> 46 µM (inactive),> 46 µM (inactive),–,1.41% (inactive),30.5,29.1,0.501 µM (active),0.562 µM (active),0.178 µM (active),inactive,inactive,0.794 µM (active),-10.6% (inactive),–,–,1.35% (inactive),inactive,–,inactive
